# From paper PMC4336329 (PLoS ONE, 2015)
# The whole screen tested about 310,000 compounds, of which about 14,000 (4.5%) showed an effect of 50% or more. The effect is printed as a negative number. The entries come from a sample that favours strong results as a whole.
# Biological target: human ether-à-go-go-related gene (hERG) potassium channel (human, UniProt Q12809)
# Test: primary screen, population patch clamp on CHO cells stably expressing hERG; higher = less effect of the substance
# 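Note: peak tail current of the secondary pulse compared with the same well before compound.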
# Sequence of human ether-à-go-go-related gene (hERG) potassium channel (Q12809 whole entry, looked up): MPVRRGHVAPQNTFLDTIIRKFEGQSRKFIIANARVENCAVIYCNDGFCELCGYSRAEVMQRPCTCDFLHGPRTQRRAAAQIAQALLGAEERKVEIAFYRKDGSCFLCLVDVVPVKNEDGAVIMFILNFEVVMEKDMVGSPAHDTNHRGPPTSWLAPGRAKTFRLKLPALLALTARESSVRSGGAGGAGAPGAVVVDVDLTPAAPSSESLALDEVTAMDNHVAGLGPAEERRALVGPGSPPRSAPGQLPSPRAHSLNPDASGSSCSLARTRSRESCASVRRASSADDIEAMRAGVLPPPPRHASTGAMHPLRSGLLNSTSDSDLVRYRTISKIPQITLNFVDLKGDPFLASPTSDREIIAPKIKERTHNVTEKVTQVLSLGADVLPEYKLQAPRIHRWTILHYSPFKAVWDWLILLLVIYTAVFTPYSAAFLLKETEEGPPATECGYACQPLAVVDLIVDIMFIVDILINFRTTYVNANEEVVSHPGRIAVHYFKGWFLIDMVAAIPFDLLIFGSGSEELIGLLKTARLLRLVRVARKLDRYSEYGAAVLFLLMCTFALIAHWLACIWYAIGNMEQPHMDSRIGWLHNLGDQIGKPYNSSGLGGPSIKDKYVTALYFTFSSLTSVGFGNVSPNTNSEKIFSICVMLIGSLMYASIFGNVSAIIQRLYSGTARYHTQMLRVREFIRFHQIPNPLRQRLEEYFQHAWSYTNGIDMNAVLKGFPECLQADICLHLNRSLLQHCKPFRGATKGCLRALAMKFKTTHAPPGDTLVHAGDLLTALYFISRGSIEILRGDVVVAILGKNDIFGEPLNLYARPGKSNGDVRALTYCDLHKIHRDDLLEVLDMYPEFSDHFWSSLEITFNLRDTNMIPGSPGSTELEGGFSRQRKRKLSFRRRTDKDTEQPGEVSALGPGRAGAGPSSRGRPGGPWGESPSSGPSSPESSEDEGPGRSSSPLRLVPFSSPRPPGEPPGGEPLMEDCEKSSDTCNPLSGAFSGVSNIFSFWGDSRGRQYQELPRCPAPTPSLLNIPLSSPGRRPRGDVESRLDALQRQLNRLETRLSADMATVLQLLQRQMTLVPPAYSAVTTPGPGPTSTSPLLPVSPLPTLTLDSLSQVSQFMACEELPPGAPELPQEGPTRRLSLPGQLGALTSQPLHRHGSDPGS
row,SMILES,"hERG current change (%, negative = inhibition) at 10uM [%]"
1,Cc1ccc2nc(CSc3nnc(Nc4ccccc4C)s3)cc(=O)n2c1,-43
2,CSc1nc(=S)n(-c2ccccc2)c(C)c1C(C)=O,11.9
3,Cc1ccc(OCCOc2ccc(Br)cc2)c([N+](=O)[O-])n1,-6.68
4,COc1ccccc1C(=O)N/C(=C\c1cn(S(=O)(=O)N(C)C)c2ccccc12)C(=O)NCCCN1CCOCC1,-7.58
5,COc1nc(OC)nc(N2CCC(C(=O)NCc3cccs3)CC2)n1,-45
6,O=C1C2C3C=CC(C3)C2C(=O)N1c1cccc2ccccc12 (stereo not drawn),18.7
7,Cn1nc(-c2ccc(Cl)cc2)c2cc(C(=O)NC3CC3)sc21,-1.54
8,CCOc1cc(N2CCOCC2)c(OCC)cc1NC(=O)CN1C(=O)NC2(CCCCCCC2)C1=O,-63
9,CCN(CC)c1ccc(-n2c(C)cc(C=O)c2C)cc1,6.33
10,CCn1c(=O)c(C(=O)CC#N)c(N)n(Cc2ccccc2)c1=O,-4.73
11,O=C(c1ccoc1)N1CCCC(N2CCN(c3cccc(C(F)(F)F)c3)CC2)C1 (stereo not drawn),-55.5
12,CCn1c(=O)c([N+](=O)[O-])c(NC2CCS(=O)(=O)C2)c2ccccc21 (stereo not drawn),5.85
13,Cc1cc(OCc2cc(C(=O)NC3CCC3)no2)cc(C)c1Cl,3.82
14,CCSC(=S)c1c(C)[nH]n(-c2ccccc2)c1=O,12.9
15,COc1ccccc1N1CCN(C(=O)CCc2nnc3ccc(N4CCCC4)nn23)CC1,-34.1
16,CC(=O)NCCn1c(SCC(=O)NCc2ccco2)nc2ccccc2c1=O,-23.9
17,O=C(Nc1cccc(S(=O)(=O)N2CCCCCC2)c1)C1CCN(C(=O)c2ccc(F)cc2)CC1,-88
18,COc1cccc(-c2nn(-c3ccc(C)cc3)cc2C(=O)N2CCc3cc(OC)c(OC)cc3C2)c1,-31.7
19,CN(C)c1ccc(CNc2ncc(Br)cc2Br)cc1,-3.62
20,O=C(OCc1cc(=O)n2cc(Br)ccc2n1)C1COc2ccccc2O1 (stereo not drawn),-15.5
21,COc1ccc(-c2[nH]ncc2[C@@H]2C[C@H]3CN(Cc4ccccc4C)C(=O)[C@]34CCCN24)cc1,-51.7
22,O=C(CNC(=O)c1ccc(Oc2ccccc2)cc1)OCc1ccc(Br)cc1,-0.714
23,Cn1nnnc1SCC(=O)N1CCOCC1,16.2
24,N#Cc1cn(-c2ccccc2)nc1-c1ccccc1,0.313
25,O=C(O)C(=O)O.O=C(c1ccccc1)c1ccc(OCCOCCN2CCN(Cc3ccccc3)CC2)cc1,-78.9
26,CC(C)CC(=O)NC(=S)Nc1ccccc1C(=O)Nc1ccccc1,8.01
27,O=C(Cc1ccc(Cl)cc1)NCCc1c[nH]c2ccccc12,-19.8

row,SMILES,"hERG current change (%, negative = inhibition) at 10uM [%]"
1,O=C(NC(Cc1c[nH]c2ccccc12)C(=O)O)/C(=C\c1ccc2c(c1)OCO2)NC(=O)c1ccccc1 (stereo not drawn),-7.13
2,O=C(Cn1c(=O)oc2ccccc21)Nc1ccccc1C(F)(F)F,21.6
3,O=C(COC(=O)c1cccnc1Cl)c1ccccc1,-4.84
4,COc1cccc(C2CC(=O)C3=C(C2)Nc2ccccc2N(C(=O)CCC(=O)O)C3c2ccc(F)cc2)c1 (stereo not drawn),5.1
5,COc1ccc2oc(C(=O)OCC(=O)NCC3CCCO3)c(C)c2c1 (stereo not drawn),2.35
6,CC1CCN(c2nc(N3CCCCC3)nc(N3CCCCC3)n2)CC1,9.57
7,O=C(COc1ccc(Cl)cc1)NCc1ccccc1,-10.4
8,CCCCCCn1c(=O)c(C(=O)Nc2cnccn2)c(O)c2ccccc21,1.2
9,Cc1cccc2cc(CN(CCCN(C)C)C(=S)NCCc3ccccc3)c(=O)[nH]c12,-72
10,O=C(Cc1ccccc1)Nc1cccc(N2C(=O)C=CC2=O)c1,-4.45
11,O=C(NC1CCN(Cc2ccccc2)CC1)C1CCN(S(=O)(=O)c2ccc(Cl)cc2)CC1,-73.2
12,CCN(CC)CCN(C(=O)c1ccc([N+](=O)[O-])cc1)c1nc2c(OC)cccc2s1.Cl,-73.2
13,Cl.Clc1ccc(CNCC2CCCO2)c(Cl)c1 (stereo not drawn),-2.74
14,Oc1cc2ccccc2cc1-c1nnc2n1-c1ccccc1SC2,-8.27
15,CNC(=O)C1CCN(S(=O)(=O)c2c(C)noc2/C=C/c2cccc(C)c2)CC1,10.2
16,COc1ccc(NC(=O)CN(C)C(=O)c2cn(-c3ccccc3)nc2-c2ccc(Cl)cc2)cc1,12.1
17,Cc1cc(Cl)c(OCCOCCN2CCNCC2)c(Cl)c1.O=C(O)C(=O)O,-7.47
18,CCc1ccc2nc(N3CCN(C)CC3)c(C#N)cc2c1,-54.3
19,COc1ccc(OC)c(Nc2ccc(Nc3cc(OC)ccc3OC)nn2)c1,-2.07
20,O=C(Nc1cccc(Br)c1)c1ccc(CN2CCc3ccccc3C2)cc1,-1.55
21,COCCNC(=S)N1CCC(C(=O)c2ccc3c(c2)OCCO3)CC1,32.7
22,Cc1nn2c(NCCOCCO)c3c(nc2c1-c1ccccc1)CCC3,-50.2
23,COCCn1c(=N)c(C(=O)NCCc2ccccc2)cc2c(=O)n3cccc(C)c3nc21,-82.9
24,O=C(CN1CCN(S(=O)(=O)c2ccc(Br)cc2)CC1)N/N=C/c1ccc(Br)s1,-17.6
25,COc1cccc(CC2(CO)CCN(Cc3ccc(NC(C)=O)cc3)CC2)c1,-50.7
26,FC(F)(F)c1cccc(N2Cc3ccccc3C2)c1,6.28
27,CCOc1ccc(C(=O)NCC(=O)NCC(c2ccc(OC)cc2)N2CCCC2)cc1 (stereo not drawn),-4.71
